# Laboratory results as given in the supplement of paper PMC4466140.
# Molecular target: AgAbp1
# Experiment: SPOT peptide array binding signal intensity (averaged, normalized) (arbitrary units (background-subtracted, floor 0; scale differs between SH3 domains)); higher = stronger binding of the SH3 domain to the peptide
# Experimental: (§1)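 GST-tagged SH3 domains from S. cerevisiae (Sc), A. gossypii (Ag), C. albicans (Ca) and S. pombe (Sp) were incubated at 10 ug/ml overnight at 4 C on cellulose SPOT membranes carrying 292 synthetic 15-mer peptides mined from the S. cerevisiae proteome (cysteines replaced by serines). Binding was detected with anti-GST antibody, HRP secondary and chemiluminescence, quantified with Genespotter, and reported as normalized spot intensities averaged over biological replicates.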
row,Binder,SPOT peptide array binding signal intensity
1,RLSRLLLSLPPESFT,21.5
2,RSRRSSFAYPQQVAI,22

# Molecular target: AgBbc1
# Experiment: as above
# Experimental: as §1
row,Binder,SPOT peptide array binding signal intensity
1,RLSRLLLSLPPESFT,5.5
2,RSRRSSFAYPQQVAI,64

# Molecular target: AgBem1-D1
# Experiment: as above
# Experimental: as §1
row,Binder,SPOT peptide array binding signal intensity
1,RLSRLLLSLPPESFT,356
2,RSRRSSFAYPQQVAI,91.5

# Molecular target: AgBzz1-D1
# Experiment: as above
# Experimental: as §1
row,Binder,SPOT peptide array binding signal intensity
1,RLSRLLLSLPPESFT,101
2,RSRRSSFAYPQQVAI,32

# Molecular target: AgBzz1-D2
# Experiment: as above
# Experimental: as §1
row,Binder,SPOT peptide array binding signal intensity
1,RLSRLLLSLPPESFT,145
2,RSRRSSFAYPQQVAI,50.5

# Molecular target: AgCyk3
# Experiment: as above
# Experimental: as §1
row,Binder,SPOT peptide array binding signal intensity
1,RLSRLLLSLPPESFT,2
2,RSRRSSFAYPQQVAI,1

# Molecular target: AgFus1
# Experiment: as above
# Experimental: as §1
row,Binder,SPOT peptide array binding signal intensity
1,RLSRLLLSLPPESFT,878
2,RSRRSSFAYPQQVAI,200

# Molecular target: AgHof1
# Experiment: as above
# Experimental: as §1
row,Binder,SPOT peptide array binding signal intensity
1,RLSRLLLSLPPESFT,96.5
2,RSRRSSFAYPQQVAI,33.5

# Molecular target: AgHse1
# Experiment: as above
# Experimental: as §1
row,Binder,SPOT peptide array binding signal intensity
1,RLSRLLLSLPPESFT,1240
2,RSRRSSFAYPQQVAI,254

# Molecular target: AgLsb1
# Experiment: as above
# Experimental: as §1
row,Binder,SPOT peptide array binding signal intensity
1,RLSRLLLSLPPESFT,17.8
2,RSRRSSFAYPQQVAI,2.5

# Molecular target: AgLsb4
# Experiment: as above
# Experimental: as §1
row,Binder,SPOT peptide array binding signal intensity
1,RLSRLLLSLPPESFT,108
2,RSRRSSFAYPQQVAI,39.5

# Molecular target: AgMyo5
# Experiment: as above
# Experimental: as §1
row,Binder,SPOT peptide array binding signal intensity
1,RLSRLLLSLPPESFT,≤ 0
2,RSRRSSFAYPQQVAI,6.25

# Molecular target: AgNbp2
# Experiment: as above
# Experimental: as §1
row,Binder,SPOT peptide array binding signal intensity
1,RLSRLLLSLPPESFT,47.5
2,RSRRSSFAYPQQVAI,39

# Molecular target: AgRvs167
# Experiment: as above
# Experimental: as §1
row,Binder,SPOT peptide array binding signal intensity
1,RLSRLLLSLPPESFT,6.5
2,RSRRSSFAYPQQVAI,2.33

# Molecular target: AgSho1
# Experiment: as above
# Experimental: as §1
row,Binder,SPOT peptide array binding signal intensity
1,RLSRLLLSLPPESFT,70
2,RSRRSSFAYPQQVAI,9

# Molecular target: AgSla1-D1-D2
# Experiment: as above
# Experimental: as §1
row,Binder,SPOT peptide array binding signal intensity
1,RLSRLLLSLPPESFT,85
2,RSRRSSFAYPQQVAI,63.5

# Molecular target: AgSla1-D3
# Experiment: as above
# Experimental: as §1
row,Binder,SPOT peptide array binding signal intensity
1,RLSRLLLSLPPESFT,5.5
2,RSRRSSFAYPQQVAI,4.5

# Molecular target: CaAbp1-D1
# Experiment: as above
# Experimental: as §1
row,Binder,SPOT peptide array binding signal intensity
1,RLSRLLLSLPPESFT,152
2,RSRRSSFAYPQQVAI,170

# Molecular target: CaAbp1-D2
# Experiment: as above
# Experimental: as §1
row,Binder,SPOT peptide array binding signal intensity
1,RLSRLLLSLPPESFT,48
2,RSRRSSFAYPQQVAI,152

# Molecular target: CaBbc1
# Experiment: as above
# Experimental: as §1
row,Binder,SPOT peptide array binding signal intensity
1,RLSRLLLSLPPESFT,73.5
2,RSRRSSFAYPQQVAI,258

# Molecular target: CaBem1-D1
# Experiment: as above
# Experimental: as §1
row,Binder,SPOT peptide array binding signal intensity
1,RLSRLLLSLPPESFT,1
2,RSRRSSFAYPQQVAI,20.5

# Molecular target: CaBzz1-D1
# Experiment: as above
# Experimental: as §1
row,Binder,SPOT peptide array binding signal intensity
1,RLSRLLLSLPPESFT,46
2,RSRRSSFAYPQQVAI,84.5

# Molecular target: CaBzz1-D2
# Experiment: as above
# Experimental: as §1
row,Binder,SPOT peptide array binding signal intensity
1,RLSRLLLSLPPESFT,138
2,RSRRSSFAYPQQVAI,102

# Molecular target: CaCyk3
# Experiment: as above
# Experimental: as §1
row,Binder,SPOT peptide array binding signal intensity
1,RLSRLLLSLPPESFT,17
2,RSRRSSFAYPQQVAI,9

# Molecular target: CaFus1
# Experiment: as above
# Experimental: as §1
row,Binder,SPOT peptide array binding signal intensity
1,RLSRLLLSLPPESFT,3850
2,RSRRSSFAYPQQVAI,262

# Molecular target: CaHof1
# Experiment: as above
# Experimental: as §1
row,Binder,SPOT peptide array binding signal intensity
1,RLSRLLLSLPPESFT,0.5
2,RSRRSSFAYPQQVAI,≤ 0

# Molecular target: CaHse1
# Experiment: as above
# Experimental: as §1
row,Binder,SPOT peptide array binding signal intensity
1,RLSRLLLSLPPESFT,33.5
2,RSRRSSFAYPQQVAI,4.5

# Molecular target: CaLsb1
# Experiment: as above
# Experimental: as §1
row,Binder,SPOT peptide array binding signal intensity
1,RLSRLLLSLPPESFT,1.5
2,RSRRSSFAYPQQVAI,1.5

# Molecular target: CaLsb4
# Experiment: as above
# Experimental: as §1
row,Binder,SPOT peptide array binding signal intensity
1,RLSRLLLSLPPESFT,37.5
2,RSRRSSFAYPQQVAI,70.5

# Molecular target: CaMyo5
# Experiment: as above
# Experimental: as §1
row,Binder,SPOT peptide array binding signal intensity
1,RLSRLLLSLPPESFT,28
2,RSRRSSFAYPQQVAI,7.25

# Molecular target: CaNbp2
# Experiment: as above
# Experimental: as §1
row,Binder,SPOT peptide array binding signal intensity
1,RSRRSSFAYPQQVAI,130

# Molecular target: CaRvs167
# Experiment: as above
# Experimental: as §1
row,Binder,SPOT peptide array binding signal intensity
1,RSRRSSFAYPQQVAI,5.67

# Molecular target: CaRvs167-3
# Experiment: as above
# Experimental: as §1
row,Binder,SPOT peptide array binding signal intensity
1,RSRRSSFAYPQQVAI,13.5

# Molecular target: CaSho1
# Experiment: as above
# Experimental: as §1
row,Binder,SPOT peptide array binding signal intensity
1,RSRRSSFAYPQQVAI,66.5

# Molecular target: CaSla1-D1-D2
# Experiment: as above
# Experimental: as §1
row,Binder,SPOT peptide array binding signal intensity
1,RSRRSSFAYPQQVAI,55

# Molecular target: CaSla1-D3
# Experiment: as above
# Experimental: as §1
row,Binder,SPOT peptide array binding signal intensity
1,RSRRSSFAYPQQVAI,2.25

# Molecular target: ScAbp1
# Experiment: as above
# Experimental: as §1
row,Binder,SPOT peptide array binding signal intensity
1,RSRRSSFAYPQQVAI,27.5

# Molecular target: ScBbc1
# Experiment: as above
# Experimental: as §1
row,Binder,SPOT peptide array binding signal intensity
1,RSRRSSFAYPQQVAI,24.5

# Molecular target: ScBem1-D1
# Experiment: as above
# Experimental: as §1
row,Binder,SPOT peptide array binding signal intensity
1,RSRRSSFAYPQQVAI,79.5

# Molecular target: ScBzz1-D1
# Experiment: as above
# Experimental: as §1
row,Binder,SPOT peptide array binding signal intensity
1,RSRRSSFAYPQQVAI,37

# Molecular target: ScBzz1-D2
# Experiment: as above
# Experimental: as §1
row,Binder,SPOT peptide array binding signal intensity
1,RSRRSSFAYPQQVAI,28

# Molecular target: ScCyk3
# Experiment: as above
# Experimental: as §1
row,Binder,SPOT peptide array binding signal intensity
1,RSRRSSFAYPQQVAI,69

# Molecular target: ScFus1
# Experiment: as above
# Experimental: as §1
row,Binder,SPOT peptide array binding signal intensity
1,RSRRSSFAYPQQVAI,157

# Molecular target: ScHof1
# Experiment: as above
# Experimental: as §1
row,Binder,SPOT peptide array binding signal intensity
1,RSRRSSFAYPQQVAI,0.5

# Molecular target: ScHse1
# Experiment: as above
# Experimental: as §1
row,Binder,SPOT peptide array binding signal intensity
1,RSRRSSFAYPQQVAI,644

# Molecular target: ScLsb1
# Experiment: as above
# Experimental: as §1
row,Binder,SPOT peptide array binding signal intensity
1,RSRRSSFAYPQQVAI,1

# Molecular target: ScLsb2
# Experiment: as above
# Experimental: as §1
row,Binder,SPOT peptide array binding signal intensity
1,RSRRSSFAYPQQVAI,7.5

# Molecular target: ScLsb3
# Experiment: as above
# Experimental: as §1
row,Binder,SPOT peptide array binding signal intensity
1,RSRRSSFAYPQQVAI,59

# Molecular target: ScLsb4
# Experiment: as above
# Experimental: as §1
row,Binder,SPOT peptide array binding signal intensity
1,RSRRSSFAYPQQVAI,24.5

# Molecular target: ScMyo3
# Experiment: as above
# Experimental: as §1
row,Binder,SPOT peptide array binding signal intensity
1,RSRRSSFAYPQQVAI,3.5

# Molecular target: ScMyo5
# Experiment: as above
# Experimental: as §1
row,Binder,SPOT peptide array binding signal intensity
1,RSRRSSFAYPQQVAI,8.5

# Molecular target: ScNbp2
# Experiment: as above
# Experimental: as §1
row,Binder,SPOT peptide array binding signal intensity
1,RSRRSSFAYPQQVAI,141

# Molecular target: ScPex13
# Experiment: as above
# Experimental: as §1
row,Binder,SPOT peptide array binding signal intensity
1,RSRRSSFAYPQQVAI,10

# Molecular target: ScRvs167
# Experiment: as above
# Experimental: as §1
row,Binder,SPOT peptide array binding signal intensity
1,RSRRSSFAYPQQVAI,8.33

# Molecular target: ScSho1
# Experiment: as above
# Experimental: as §1
row,Binder,SPOT peptide array binding signal intensity
1,RSRRSSFAYPQQVAI,304

# Molecular target: ScSla1-D1-D2
# Experiment: as above
# Experimental: as §1
row,Binder,SPOT peptide array binding signal intensity
1,RSRRSSFAYPQQVAI,339

# Molecular target: ScSla1-D3
# Experiment: as above
# Experimental: as §1
row,Binder,SPOT peptide array binding signal intensity
1,RSRRSSFAYPQQVAI,20.2

# Molecular target: SpAbp1-D1
# Experiment: as above
# Experimental: as §1
row,Binder,SPOT peptide array binding signal intensity
1,RSRRSSFAYPQQVAI,36

# Molecular target: SpBbc1
# Experiment: as above
# Experimental: as §1
row,Binder,SPOT peptide array binding signal intensity
1,RSRRSSFAYPQQVAI,3.5

# Molecular target: SpBzz1-D1
# Experiment: as above
# Experimental: as §1
row,Binder,SPOT peptide array binding signal intensity
1,RSRRSSFAYPQQVAI,169

# Molecular target: SpBzz1-D2
# Experiment: as above
# Experimental: as §1
row,Binder,SPOT peptide array binding signal intensity
1,RSRRSSFAYPQQVAI,≤ 0

# Molecular target: SpCyk3
# Experiment: as above
# Experimental: as §1
row,Binder,SPOT peptide array binding signal intensity
1,RSRRSSFAYPQQVAI,1.5

# Molecular target: SpHof1
# Experiment: as above
# Experimental: as §1
row,Binder,SPOT peptide array binding signal intensity
1,RSRRSSFAYPQQVAI,93.5

# Molecular target: SpHof1-2
# Experiment: as above
# Experimental: as §1
row,Binder,SPOT peptide array binding signal intensity
1,RSRRSSFAYPQQVAI,13

# Molecular target: SpHof1-3
# Experiment: as above
# Experimental: as §1
row,Binder,SPOT peptide array binding signal intensity
1,RSRRSSFAYPQQVAI,203

# Molecular target: SpHse1
# Experiment: as above
# Experimental: as §1
row,Binder,SPOT peptide array binding signal intensity
1,RSRRSSFAYPQQVAI,168

# Molecular target: SpLsb1
# Experiment: as above
# Experimental: as §1
row,Binder,SPOT peptide array binding signal intensity
1,RSRRSSFAYPQQVAI,7.75

# Molecular target: SpLsb4
# Experiment: as above
# Experimental: as §1
row,Binder,SPOT peptide array binding signal intensity
1,RSRRSSFAYPQQVAI,59

# Molecular target: SpMyo1
# Experiment: as above
# Experimental: as §1
row,Binder,SPOT peptide array binding signal intensity
1,RSRRSSFAYPQQVAI,6.75

# Molecular target: SpNbp2
# Experiment: as above
# Experimental: as §1
row,Binder,SPOT peptide array binding signal intensity
1,RSRRSSFAYPQQVAI,91

# Molecular target: SpPex13
# Experiment: as above
# Experimental: as §1
row,Binder,SPOT peptide array binding signal intensity
1,RSRRSSFAYPQQVAI,17

# Molecular target: SpRvs167
# Experiment: as above
# Experimental: as §1
row,Binder,SPOT peptide array binding signal intensity
1,RSRRSSFAYPQQVAI,8.83

# Molecular target: SpSla1-D1-D2
# Experiment: as above
# Experimental: as §1
row,Binder,SPOT peptide array binding signal intensity
1,RSRRSSFAYPQQVAI,3

# Molecular target: SpSla1-D3
# Experiment: as above
# Experimental: as §1
row,Binder,SPOT peptide array binding signal intensity
1,RSRRSSFAYPQQVAI,10
